The nature of test [1]: rapamycin-like changes in RPL19A-GFP expression – cell-based, S. cerevisiae, multiplex flow cytometry, primary screen (AID 1862; in the data active means percent of DMSO control GFP below about 86%;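 further: lower values mimic rapamycin by blocking the RPL19A rise seen in DMSO cells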). Particulars: S. cerevisiae RPL19A-GFP strain, flow cytometry fluorescence, 3 h; at 10 µM; stronger effect = lower value.
Test [2] is described as follows: TOR pathway GLN3 branch reporter MEP2-GFP changes – S. cerevisiae, multiplex flow cytometry, primary screen (AID 1867;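 active means GFP response, as percent of the DMSO control, above the screen-wide mean plus 3 SD, about 139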;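 further: median GFP channel fluorescence of barcode-gated MEP2-GFP cells measured by flow cytometry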). Particulars: S. cerevisiae MEP2-GFP strain, 3 h, at 10 µM, stronger effect = higher value, 100% means same as DMSO wells. For orientation: A flow cytometer gives signals particle by particle.
Test [3] in a line: TOR pathway RTG branch CIT2 reporter changes – S. cerevisiae, GFP fusion, multiplex flow cytometry, primary screen (AID 1870;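 active means percent response above a set limit, the screen-wide mean plus 3 SD, cut at about 130% in these data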;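 further: barcoded CIT2-GFP strain pooled with four other GFP strains with rapamycin as positive control; median GFP fluorescence per well over plate mean of DMSO wells so 100% = DMSO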). Conditions: S. cerevisiae CIT2-GFP expression, 3 h, at 10 µM, stronger effect = higher value.
Test [4] is described as follows: TOR pathway LAP4-GFP level changes – S. cerevisiae, multiplex flow cytometry, primary screen (AID 1873;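 active means GFP signal, as percent of the solvent control, above the screen mean plus 3 SD, about 149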). Particulars: S. cerevisiae LAP4-GFP expression, 3 h, at 10 µM, stronger effect = higher value.
A short description of test [5]: reduced mouse 2C T cell binding to pMHC/ICAM-1 vesicles – MLPCN validation set, flow cytometry, LFA-1/ICAM-1 modulator project, pilot screen (AID 2523;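 active means response below a set limit, under 55% cells CD8-positive and vesicle-bound, and CD8 cells' 90th-percentile brightness under 279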;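 on vesicle binding response: mean PE anti-B7-1 fluorescence of CD8+ cells relative to row control; 100% = QL9-loaded vesicles with DMSO vehicle in the same plate row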). Conditions: 2C mouse CD8+ T cells, at 7 µM, stronger effect = lower value; double positive events: measured here: CD8+/vesicle+ event percentage.
Test [6] concerns the target Integrin beta-1 (Homo sapiens) + Integrin alpha-4 (Homo sapiens) (UniProt P13612+P05556). The experiment in a line: alpha4beta1 integrin LIBS antibody binding reduction – U937 cells, HUTS-21 mAb, flow cytometry, validation set, VLA-4 allosteric modulator project, pilot screen (AID 2674;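 active means inhibition above 50%, about 3 SD of the validation set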;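 further: antibody binding induced by the VLA-4 ligand LDV present at three times its Kd; 0% = LDV ligand with antibody and no compound and 100% = antibody without LDV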). Conditions: HUTS-21 LIBS mAb binding, at 6.7 µM, stronger effect = higher value, binding induced by LDV ligand.

Test [7] can be described thus: calorie-restriction mimetic ROS inhibitors, yeast – validation compound set, pilot screen (AID 2706;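 active means superoxide response below 65% of plate, a cut near 3 SD across the whole screen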;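 further: yeast exposed to compound for one week at 30 degrees C before staining; 100% = mean of all compound wells on the same plate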). Conditions: S. cerevisiae aging, superoxide DHE fluorescence; at 10 µM, stronger effect = lower value.
Test [8] addresses Beta-adrenergic receptor kinase 1 (Homo sapiens) (UniProt P25098). The experiment in a line: GRK2 binders displacing RNA aptamer, biochemical, validation, human GRK2, bead flow cytometry (AID 488806;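 active means aptamer binding inhibition above 30%, about 3 SD of noise from non-fluorescent compounds; inactive means inhibition at or below 30%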). Conditions: bead-bound GRK2, FAM-aptamer displacement, at 10 µM, stronger effect = higher value.
The target in test [9] is AP-2 complex subunit beta (Homo sapiens) (UniProt P63010). The experiment in a line: beta-arrestin/AP2 interaction blockers – biochemical, validation set, GST-AP2 beads, flow cytometry, pilot screen (AID 504541;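 active means inhibition above 54%, about 3 SD of non-fluorescent compounds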;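 further: AP2 carries R879A mutation and is captured from E. coli lysate; bead-bound FITC arrestin peptide fluorescence measuring arrestin peptide binding to AP2; 0% = DMSO wells and 100% = excess unlabeled arrestin peptide control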). Particulars: FITC arrestin peptide, at 10 µM, stronger effect = higher value, AP2 beta2 appendage fragment, R879A mutant.
AP-2 complex subunit beta (Homo sapiens), sequence (P63010 whole entry, looked up, the tested form may be a part, one chain of several): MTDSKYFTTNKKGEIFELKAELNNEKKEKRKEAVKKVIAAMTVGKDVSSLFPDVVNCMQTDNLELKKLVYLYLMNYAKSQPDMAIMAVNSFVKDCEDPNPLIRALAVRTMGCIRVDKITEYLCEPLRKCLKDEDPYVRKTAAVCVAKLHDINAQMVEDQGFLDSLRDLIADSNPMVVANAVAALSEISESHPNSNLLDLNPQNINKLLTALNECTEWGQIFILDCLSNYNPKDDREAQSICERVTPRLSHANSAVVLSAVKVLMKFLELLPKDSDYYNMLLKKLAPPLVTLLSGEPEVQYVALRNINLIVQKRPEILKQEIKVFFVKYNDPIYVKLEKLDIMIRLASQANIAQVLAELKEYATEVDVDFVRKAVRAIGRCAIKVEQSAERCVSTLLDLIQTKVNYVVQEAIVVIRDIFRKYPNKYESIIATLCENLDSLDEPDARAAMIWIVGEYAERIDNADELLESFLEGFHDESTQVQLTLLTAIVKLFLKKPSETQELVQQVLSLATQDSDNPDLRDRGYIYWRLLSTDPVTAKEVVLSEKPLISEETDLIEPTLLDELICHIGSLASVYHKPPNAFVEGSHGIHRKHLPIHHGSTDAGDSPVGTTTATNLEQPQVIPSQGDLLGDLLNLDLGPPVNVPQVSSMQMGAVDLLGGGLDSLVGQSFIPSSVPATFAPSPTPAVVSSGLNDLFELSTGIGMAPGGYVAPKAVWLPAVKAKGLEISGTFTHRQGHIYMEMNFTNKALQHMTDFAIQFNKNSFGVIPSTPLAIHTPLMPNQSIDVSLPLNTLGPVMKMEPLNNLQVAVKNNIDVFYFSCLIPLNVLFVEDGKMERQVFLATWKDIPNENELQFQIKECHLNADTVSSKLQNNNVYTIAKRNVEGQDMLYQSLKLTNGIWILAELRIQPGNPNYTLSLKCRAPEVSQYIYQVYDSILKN
A short description of test [10]: cytosolic pH regulators acting via V-ATPase – S. cerevisiae, pHLuorin, HTS validation (AID 504600; in the data active means response above about 15%;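 further: plate controls were DMSO for no effect and reference compound for full effect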). Particulars: V-ATPase proton transport, at 10 µM, stronger effect = higher value.
Test [11] has as its system anti-desmoglein-3 scFv antibody binding to human DSG3. The experiment in a line: blockers of pathogenic pemphigus antibody–desmoglein-3 binding – biochemical, validation compound set, bead-based, flow cytometry, pilot screen (AID 588368;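 active means binding below the plate cutoff, the plate median minus 3 SD, with a reading above zero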;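 further: signal is the median channel fluorescence of bead-bound GFP antibody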). Conditions: Protein G beads, DSG3-Fc, scFv-GFP binding, at 10 µM, stronger effect = lower value.
Test [12] is described as follows: Nile Red efflux blockade in pump-expressing yeast – validation compound set, multiplex, phenotypic, pilot screen (AID 588506;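 active means efflux inhibition above 0.42, the validation set average plus 4 SD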;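 further: Nile Red retained in cells so higher fluorescence means more efflux inhibition; 0 = negative control wells and 1 = enniatin B 25 µM full block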). Conditions: S. cerevisiae pump-expressing triplex, Nile Red efflux flow cytometry; at 10 µM; stronger effect = higher value; the pumps come from Candida albicans.
In test [13] the target is ATP-binding cassette sub-family B member 6 (Homo sapiens) (UniProt Q9NP58). The experiment in a line: blockers of ABCB6-driven porphyrin uptake – K562-ABCB6 cells, flow cytometry, validation set, pilot screen (AID 588550).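 Further: 0% = DMSO wells and 100% = benzethonium chloride 70 µM positive control.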 Particulars: K562-ABCB6 porphyrin accumulation, 1 h, at 10 µM, stronger effect = higher value.
ATP-binding cassette sub-family B member 6 (Homo sapiens), sequence (Q9NP58 whole entry, looked up): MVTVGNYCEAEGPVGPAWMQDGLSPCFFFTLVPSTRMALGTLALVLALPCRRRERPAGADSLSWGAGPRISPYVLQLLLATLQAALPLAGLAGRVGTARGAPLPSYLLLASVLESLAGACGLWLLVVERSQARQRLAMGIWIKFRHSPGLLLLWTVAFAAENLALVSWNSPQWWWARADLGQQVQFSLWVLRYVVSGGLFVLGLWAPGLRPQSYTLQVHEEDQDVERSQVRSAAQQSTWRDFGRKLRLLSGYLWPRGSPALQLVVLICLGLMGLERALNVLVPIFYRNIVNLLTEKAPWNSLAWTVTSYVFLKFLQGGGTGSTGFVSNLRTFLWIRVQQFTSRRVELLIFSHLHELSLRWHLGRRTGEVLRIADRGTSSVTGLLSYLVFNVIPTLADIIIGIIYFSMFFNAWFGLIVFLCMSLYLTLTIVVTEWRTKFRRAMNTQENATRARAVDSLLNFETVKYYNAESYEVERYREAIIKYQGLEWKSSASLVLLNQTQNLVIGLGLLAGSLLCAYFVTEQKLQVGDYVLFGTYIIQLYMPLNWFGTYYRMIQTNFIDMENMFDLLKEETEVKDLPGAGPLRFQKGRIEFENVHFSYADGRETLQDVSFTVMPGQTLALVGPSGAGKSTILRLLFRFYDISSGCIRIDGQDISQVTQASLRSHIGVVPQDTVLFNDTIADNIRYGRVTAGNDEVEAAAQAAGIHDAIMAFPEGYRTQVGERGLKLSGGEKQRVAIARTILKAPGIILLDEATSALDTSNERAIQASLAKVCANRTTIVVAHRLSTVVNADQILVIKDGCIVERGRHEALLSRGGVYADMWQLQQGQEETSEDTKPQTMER
The nature of test [14]: AML differentiation inducers, ER-HoxA9 marrow cells – cell-based, GFP/MAC1 double positive, flow cytometry, validation set, primary screen (AID 588685;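 active means differentiation response of at least 50%, scaled between solvent and reference control, from cells with both markers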;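 further: compound exposure lasts four days before antibody staining and flow analysis; 0% = DMSO wells and 100% = 5 µM fulvestrant positive control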). Conditions: stronger effect = higher value, normalized: vehicle 0, fulvestrant 100.
Test [15] in a line: yeast AGP1-GFP level changes, GLN3 branch – cell-based, multiplex flow cytometry, S. cerevisiae, primary screen (AID 1887;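 active means GFP signal above the screen-wide mean plus 3 SD, that is over about 124.5% of the solvent control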;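 further: AGP1-GFP fusion strain of S. cerevisiae within a five-strain barcoded multiplex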). Particulars: 3 h, at 10 µM, stronger effect = higher value.
In test [16] the target is Beta-2 adrenergic receptor (Homo sapiens) (UniProt P07550). The experiment in a line: agonist-induced loss of surface beta2AR – cell-based, FAP fluorogen, flow cytometry, validation set, pilot screen (AID 504459;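 active means percent response above 42, roughly 3 SD of non-fluorescent test compounds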;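 further: agonist-driven loss of surface beta2AR via internalization measured by FAP dye flow cytometry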). Particulars: Am2.2-beta2AR cells, at 10 µM, stronger effect = higher value.
Beta-2 adrenergic receptor (Homo sapiens), sequence (P07550 whole entry, looked up): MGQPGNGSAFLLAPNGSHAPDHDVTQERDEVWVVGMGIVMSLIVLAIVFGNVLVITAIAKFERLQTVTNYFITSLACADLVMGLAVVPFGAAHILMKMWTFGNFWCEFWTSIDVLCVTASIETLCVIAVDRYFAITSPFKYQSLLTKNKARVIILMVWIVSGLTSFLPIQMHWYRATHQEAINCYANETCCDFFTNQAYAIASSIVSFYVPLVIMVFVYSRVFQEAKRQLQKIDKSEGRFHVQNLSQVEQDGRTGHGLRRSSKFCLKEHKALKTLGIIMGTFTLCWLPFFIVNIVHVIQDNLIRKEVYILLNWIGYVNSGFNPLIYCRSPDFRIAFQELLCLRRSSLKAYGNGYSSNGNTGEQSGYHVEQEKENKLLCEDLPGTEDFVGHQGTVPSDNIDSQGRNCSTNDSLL

Inconclusive results are not listed. Active and inactive are the calls of the source.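 How the source made its calls, unless noted: active means inhibition above the screen-wide mean plus 3 SD, about 51%; inactive means the rest.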

Integrin beta-1 (Homo sapiens) + Integrin alpha-4 (Homo sapiens), sequence (P05556 whole entry, looked up): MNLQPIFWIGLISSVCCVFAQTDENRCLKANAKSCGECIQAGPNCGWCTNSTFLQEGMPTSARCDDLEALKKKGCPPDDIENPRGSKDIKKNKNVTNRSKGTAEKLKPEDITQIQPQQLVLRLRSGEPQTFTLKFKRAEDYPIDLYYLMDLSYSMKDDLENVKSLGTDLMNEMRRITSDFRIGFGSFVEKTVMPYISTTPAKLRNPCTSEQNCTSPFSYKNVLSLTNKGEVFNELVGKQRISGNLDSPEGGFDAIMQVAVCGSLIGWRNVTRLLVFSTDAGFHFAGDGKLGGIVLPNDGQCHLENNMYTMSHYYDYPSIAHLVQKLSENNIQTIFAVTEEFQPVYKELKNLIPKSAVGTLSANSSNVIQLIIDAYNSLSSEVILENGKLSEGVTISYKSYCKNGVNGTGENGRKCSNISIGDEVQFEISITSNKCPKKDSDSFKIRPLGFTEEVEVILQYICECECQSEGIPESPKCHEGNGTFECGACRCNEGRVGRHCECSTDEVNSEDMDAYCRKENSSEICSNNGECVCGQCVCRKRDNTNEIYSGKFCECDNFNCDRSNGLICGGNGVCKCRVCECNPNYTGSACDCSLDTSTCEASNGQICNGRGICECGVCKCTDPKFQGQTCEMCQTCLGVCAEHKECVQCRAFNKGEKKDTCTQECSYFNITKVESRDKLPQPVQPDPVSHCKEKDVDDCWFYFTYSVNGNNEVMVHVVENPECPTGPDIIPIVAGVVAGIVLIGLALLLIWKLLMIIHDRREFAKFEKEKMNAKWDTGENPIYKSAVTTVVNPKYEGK
Integrin beta-1 (Homo sapiens) + Integrin alpha-4 (Homo sapiens), sequence (P13612 whole entry, looked up): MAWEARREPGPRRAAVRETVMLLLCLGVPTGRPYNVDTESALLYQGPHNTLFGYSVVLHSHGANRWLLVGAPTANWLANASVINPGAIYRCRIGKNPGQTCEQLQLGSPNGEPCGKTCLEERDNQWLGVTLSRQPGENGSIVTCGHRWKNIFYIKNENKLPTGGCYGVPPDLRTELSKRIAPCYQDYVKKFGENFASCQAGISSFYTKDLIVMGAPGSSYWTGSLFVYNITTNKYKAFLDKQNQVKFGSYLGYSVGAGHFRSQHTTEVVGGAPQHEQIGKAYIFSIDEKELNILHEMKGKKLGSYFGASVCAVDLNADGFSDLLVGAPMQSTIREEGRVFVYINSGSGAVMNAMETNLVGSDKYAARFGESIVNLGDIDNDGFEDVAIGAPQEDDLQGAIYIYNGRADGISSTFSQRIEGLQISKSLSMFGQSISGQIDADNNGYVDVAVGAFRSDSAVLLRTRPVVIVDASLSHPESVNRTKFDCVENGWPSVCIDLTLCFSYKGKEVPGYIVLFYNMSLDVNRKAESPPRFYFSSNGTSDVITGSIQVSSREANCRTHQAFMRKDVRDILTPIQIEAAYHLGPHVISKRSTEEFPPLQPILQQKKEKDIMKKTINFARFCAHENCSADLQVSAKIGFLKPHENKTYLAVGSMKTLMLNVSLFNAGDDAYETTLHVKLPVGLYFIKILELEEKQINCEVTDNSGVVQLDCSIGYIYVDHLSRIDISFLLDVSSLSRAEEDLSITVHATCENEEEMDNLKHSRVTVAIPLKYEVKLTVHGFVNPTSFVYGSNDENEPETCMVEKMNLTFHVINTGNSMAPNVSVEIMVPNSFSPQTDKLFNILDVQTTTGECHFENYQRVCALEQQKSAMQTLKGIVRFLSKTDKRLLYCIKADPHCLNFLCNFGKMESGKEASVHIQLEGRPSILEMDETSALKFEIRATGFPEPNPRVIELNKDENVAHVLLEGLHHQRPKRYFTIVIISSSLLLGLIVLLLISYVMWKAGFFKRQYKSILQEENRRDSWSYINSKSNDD
Beta-adrenergic receptor kinase 1 (Homo sapiens), sequence (P25098 whole entry, looked up): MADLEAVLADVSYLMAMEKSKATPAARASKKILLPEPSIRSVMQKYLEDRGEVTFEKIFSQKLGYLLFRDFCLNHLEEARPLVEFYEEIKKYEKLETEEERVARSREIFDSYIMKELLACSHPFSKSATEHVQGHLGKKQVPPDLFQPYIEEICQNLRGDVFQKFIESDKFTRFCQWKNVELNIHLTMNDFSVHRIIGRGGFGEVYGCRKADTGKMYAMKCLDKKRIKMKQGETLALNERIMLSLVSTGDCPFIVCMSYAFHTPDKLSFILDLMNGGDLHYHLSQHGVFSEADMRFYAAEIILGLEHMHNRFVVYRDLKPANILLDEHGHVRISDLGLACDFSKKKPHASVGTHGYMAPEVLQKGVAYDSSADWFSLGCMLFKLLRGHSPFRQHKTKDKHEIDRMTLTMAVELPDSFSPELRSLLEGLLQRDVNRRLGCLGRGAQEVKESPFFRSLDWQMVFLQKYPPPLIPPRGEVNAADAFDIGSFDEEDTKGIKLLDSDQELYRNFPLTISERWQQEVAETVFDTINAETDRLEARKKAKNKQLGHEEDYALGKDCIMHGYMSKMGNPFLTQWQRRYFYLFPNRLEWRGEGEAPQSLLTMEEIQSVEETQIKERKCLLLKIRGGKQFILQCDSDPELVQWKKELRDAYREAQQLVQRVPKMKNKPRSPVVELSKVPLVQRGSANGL

What is called inhibition is the relative decrease from the control value, in per cent. With `CNCCCN1c2ccccc2CCc2ccccc21`, the percent of DMSO control GFP in test [1] is 93.3% (inactive). In addition, the GFP response vs DMSO in test [2] is 111% (inactive); in [4], 78.7% (inactive). For the same compound, the percent response of DMSO control in test [3] was 92.6% (inactive). Besides, the double positive events in test [5] turned out to be 71.5%. Further, the vesicle binding response in [5] was 231% (inactive). The results for the inhibition in test [6], in test [9] and in test [13] were 16.2% (inactive), -10.5% (inactive) and 9% (inactive), respectively. In addition, in test [7], the superoxide response (% of plate) is 81.9% (inactive). Besides, in [8], the aptamer binding inhibition was -1% (inactive). Besides, the response in [10] is 0.46% (inactive). In addition, in test [11], the binding (% of control) is 109% (inactive). The efflux inhibition (fraction of control) in test [12] was -0.38 (inactive). Moreover, in test [14], the differentiation response is 9.83% (inactive).

With `C=CCc1cc(Cl)ccc1OCCOCCN(C)C`, the percent of DMSO control GFP in [1] is 103% (inactive). In test [3], the percent response of DMSO control is 108% (inactive). In addition, in test [4], the GFP response vs DMSO was 75.2% (inactive). The GFP response, % of DMSO in test [15] was 88.5% (inactive). The compound further had a double positive events in [5] of 60%. Besides, the vesicle binding response in [5] is 144% (inactive). Also, the inhibition in [6] was -4.52% (inactive); in test [9], -5.37% (inactive); in test [13] it was 1% (inactive). Also, in [7], the superoxide response (% of plate) is 98.8% (inactive). Further, the aptamer binding inhibition in test [8] was 4% (inactive). For the same compound, the response in test [16] was 3.31% (inactive); in [10], -5.95% (inactive). For the same compound, the binding (% of control) in test [11] was 102% (inactive). Moreover, in test [12], the efflux inhibition (fraction of control) is -0.17 (inactive). Moreover, the differentiation response in [14] is 16.8% (inactive).

Turning to `CC1(C)CC(=O)C(C(=O)CCCCC(=O)C2C(=O)CC(C)(C)CC2=O)C(=O)C1`, the percent of DMSO control GFP in test [1] is 105% (inactive). Moreover, the GFP response vs DMSO in test [2] was 114% (inactive); in test [4], 91.3% (inactive). The percent response of DMSO control in test [3] was 112% (inactive). For the same compound, in test [5], the double positive events worked out at 76%. For the same compound, the vesicle binding response in test [5] is 197% (inactive). For the same compound, the results for the inhibition in test [6], in test [9] and in [13] were -6.15% (inactive), -8.71% (inactive) and 14% (inactive), respectively. Moreover, the superoxide response (% of plate) in test [7] was 97.2% (inactive). The aptamer binding inhibition in test [8] is -1% (inactive). Besides, the values for the response in [16] and in [10] were -2.15% (inactive) and -8.22% (inactive), respectively. For the same compound, the binding (% of control) in [11] is 114% (inactive). The efflux inhibition (fraction of control) in test [12] is -0.24 (inactive). In test [14], the differentiation response is -2.46% (inactive).

`CC1CCCc2sc3ncn(N)c(=N)c3c21` (stereo not drawn): the percent of DMSO control GFP in test [1] is 103% (inactive). Moreover, the percent response of DMSO control in test [3] is 105% (inactive). For the same compound, the GFP response, % of DMSO in test [15] is 87.1% (inactive). Also, the double positive events in test [5] came out at 62.2%. Besides, the vesicle binding response in [5] is 246% (inactive). Further, the inhibition in [6] is -3.16% (inactive); in test [9], -3.27% (inactive); in [13] it was 7% (inactive). Moreover, the superoxide response (% of plate) in test [7] is 94.2% (inactive). The aptamer binding inhibition in [8] was 4% (inactive). Moreover, the response in test [16] is 31.1% (inactive); in [10], 3.56% (inactive). Moreover, the binding (% of control) in [11] was 98.2% (inactive). In addition, the efflux inhibition (fraction of control) in [12] was -0.24 (inactive). In addition, the differentiation response in [14] is -4% (inactive).

For the compound `Cc1ccccc1OCC(O)CN1CCN(C)CC1` (stereo not drawn), the percent of DMSO control GFP in [1] is 97.9% (inactive). Moreover, the GFP response vs DMSO was 115% (inactive) in [2] and 75.9% (inactive) in test [4]. Further, in test [3], the percent response of DMSO control was 112% (inactive). Also, in test [5], the double positive events came out at 62.9%. Also, in [5], the vesicle binding response is 193% (inactive). Moreover, the inhibition is 4.52% (inactive) in test [6], 5.62% (inactive) in test [9] and 7% (inactive) in test [13]. The superoxide response (% of plate) in [7] is 107% (inactive). Also, the aptamer binding inhibition in test [8] was 3% (inactive). Besides, the response in [16] was -6.23% (inactive); in test [10], -0.77% (inactive). For the same compound, the binding (% of control) in test [11] was 103% (inactive). Further, in test [12], the efflux inhibition (fraction of control) was 0.27 (inactive). The differentiation response in test [14] is -2.46% (inactive).

The values are drawn from PubChem BioAssay.
